From PubChem BioAssay
This is a sample that favours compounds with a hit; in the whole collection about 19% have one here.
TDP1 cell CPT: qHTS for Inhibitors of human tyrosyl-DNA phosphodiesterase 1 (TDP1): qHTS in cells in presence of CPT | Potency, µM (doses to about 46.2 µM), hits mostly inhibitors | chicken DT40 Tdp1-/-;hTDP1 cells + 20 nM CPT, ATP luminescence, 48 h | hit rate 12% among 420,000; further: nearly all actives have a fitted effect of over 55% in size
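Chicken DT40 Tdp1-/- cells complemented with human TDP1, 400 cells/well, exposed to compounds plus 20 nM camptothecin for at least 48 h at 37 C; viability read as ATP content by CellTiter-Glo luminescence.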
IL1B secr inh: qHTS for Inhibitors of Inflammasome Signaling: IL-1-beta AlphaLISA Primary Screen | THP-1 LPS/ATP IL-1B secretion, AlphaLISA, 16 h; active compounds read low | activity change, % at 57.5 µM | hit rate 4.7% among 360,000; in the data active means activity change below about -50%; inconclusive means mostly about -30% to -49%
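Secreted IL-1B measured by AlphaLISA bead assay after 16 h compound exposure of THP-1 cells; compounds (final up to 57.5 uM) added 1 h before LPS (250 ng/mL) and ATP (1.25 mM) stimulation; lower signal means less secretion.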
TDP1 cell noCPT: qHTS for Inhibitors of human tyrosyl-DNA phosphodiesterase 1 (TDP1): qHTS in cells in absence of CPT. hit rate 15% among 420,000. AID 686978, 2013. DT40 Tdp1-/- hTDP1 cells, no CPT, ATP luminescence, 48 h. Potency, µM (titrated, usually from 46.2 µM), usual class: inhibitors; further: nearly all actives have a fitted effect of over 55% in size
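Camptothecin absent (DMSO only). Human TDP1-complemented DT40 knockout cells, 400 cells/well, 37 °C for minimum 48 hr; ATP measured via CellTiter-Glo, 30 min dark incubation, luminescence.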
HT1080 IDH1KD tx: qHTS for induction of synthetic lethality in tumor cells producing 2HG: qHTS for the HT-1080-IDH1KD cell line. HT-1080 IDH1 knockdown viability, ATP luminescence, 48 h. AID 686971, 2013. hit rate 2% among 360,000. Potency, µM (top dose mostly 46.1 µM), actives largely listed as cytotoxic
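Cytotoxicity counter-line: IDH1KD HT-1080, 48 h, CellTiter-Glo. Curves classed by r2, magnitude and activity.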
HT1080-NT tox: qHTS for induction of synthetic lethality in tumor cells producing 2HG: qHTS for the HT-1080-NT fibrosarcoma cell line. HT-1080-NT fibrosarcoma viability, CellTiter-Glo ATP luminescence, 48 h. Potency, µM (series often up to 46.1 µM), most hits filed as cytotoxic. hit rate 1.6% among 360,000. AID 686970, 2013;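 further: NT is the 2HG producing partner of a matched IDH1 knockdown line; nearly all actives have a fitted effect of over 55% in size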
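Toxicity toward the 2HG-producing NT line was scored as %Activity, normalised to DMSO and no-cell wells, from CellTiter-Glo luminescence after 48 hours' treatment.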
A number is an active result; . = inactive; ? = inconclusive; / = no result given. Unless noted, the call rests on the fitted dose curve; in most records, active means well fitted curve in the direction sought with a large enough effect; inconclusive means small, poorly fitted or top-dose-only effect, or another doubt; inactive means no such curve, though single readings can be large; an effect the other way counts as inactive or inconclusive.

SMILES	TDP1 cell CPT	IL1B secr inh	TDP1 cell noCPT	HT1080 IDH1KD tx	HT1080-NT tox
COCCNC(=O)c1cc2c(c(-c3cccc(C#Cc4ccc(OC)c(OC)c4)c3)n1)[C@H](CCO)N(S(=O)C(C)(C)C)C2 (stereo partly specified)	?	.	?	?	?
COc1ccc(CCNS(=O)(=O)c2csc(C(N)=O)c2)cc1OC	.	.	?	.	.
O=[N+]([O-])c1ccc(/C=C/c2ccc3cccc([N+](=O)[O-])c3n2)cc1	.	.	?	?	.
COC(=O)[C@@]12CCCN1[C@H](c1ccc(-c3ccccc3)cc1)[C@H]1C(=O)N(C)C(=O)[C@H]12	?	.	?	.	.
O=C(NC1CS(=O)(=O)CC1NCc1ccco1)c1ccccc1 (stereo unspecified)	.	.	.	.	.
Fc1ccc(F)c(CNc2ncnc3cc(Cl)ccc23)c1	15µM	?	15µM	?	?
COC(=O)Cc1cc(=O)n2[nH]c(C)c(-c3ccccc3)c2n1	.	.	.	.	.
COC1=C(Nc2ccccc2OC)C(=O)c2ccccc2C1=O	.	/	?	.	.
COc1cc(C2C(C(=O)Nc3ccccc3)=C(C)Nc3nnnn32)cc(OC)c1OC (stereo unspecified)	.	/	11.6µM	/	/
NC(=O)CC(NC(=O)c1ccccc1)c1ccc(NCC2CC2)c([N+](=O)[O-])c1 (stereo unspecified)	23.1µM	.	?	.	.
NC(=O)c1nc2c([nH]c1=O)CCCC2	.	.	.	.	.
COc1cc(NC(=O)c2cccc(Cl)c2)ccc1NC(=O)c1cccs1	?	/	18µM	.	.
Cc1ccc([C@H]2C[C@H](O)[C@@H](n3cc(C4CC4)nn3)CN2Cc2cccs2)cc1	9.2µM	.	12µM	.	.
CCCCN(C)C(=O)c1sc(=O)n(Cc2ccccc2C#N)c1C	13µM	.	?	.	.
CCOC(=O)C1(C)CCCCN1C(=O)c1ccc(N(C)C)cc1 (stereo unspecified)	.	.	?	.	?
O=C(CCCC(=O)N1CCc2ccccc21)N1CCc2ccccc21	.	.	.	.	.
O=C(N/C=N/OCc1cccc(C(F)(F)F)c1)N1OC[C@@H]2COc3ccc4ccccc4c3[C@@H]21	?	.	?	.	.
Cc1cccc(Cn2c(COc3ccc(Cl)cc3)nc3ccccc32)c1	23µM	/	16µM	/	/
CCOc1cccc(CN2CCC(Oc3ccc(C(=O)NCc4ccccn4)cc3)CC2)c1	?	.	.	.	.
Cc1ccn2cc(-c3ccc(O)c(O)c3)nc2c1	16.4µM	.	9.2µM	.	.
c1ccc(Nc2nc(N3CCCC3)nc(N3CCCC3)n2)cc1	?	.	.	.	?
O=C(Nc1cccc(Cl)c1)c1ccc(F)c(S(=O)(=O)N2CCC3(CC2)OCCO3)c1	15µM	/	13µM	/	/
CCOC(=O)N1CCC(NC(=O)c2oc3c(F)cccc3c2C)CC1	?	.	.	.	.
CC(Sc1nn(-c2ccc(F)cc2)c(=S)s1)C(=O)c1c(N)n(C)c(=O)n(C)c1=O (stereo unspecified)	?	.	13µM	.	.
O=C1N=C(N2CCC(Cc3ccccc3)CC2)S/C1=C/c1cn[nH]c1-c1ccccc1	?	?	16.4µM	.	.
SMILES	TDP1 cell CPT	IL1B secr inh	TDP1 cell noCPT	HT1080 IDH1KD tx	HT1080-NT tox
Cc1csc(NC(=O)C2CCCN(S(=O)(=O)c3ccc(Br)s3)C2)n1 (stereo unspecified)	16µM	.	18µM	.	.
Cc1ccccc1Cn1c(=N)n(CC(=O)c2ccc([N+](=O)[O-])cc2)c2ccccc21	4.11µM	/	5.17µM	.	.
COc1ccccc1CNC(=O)c1ccc(-c2ccccc2)cc1	.	.	.	.	.
COc1ccc(C(=O)NCC(c2cccnc2)N2CCN(c3ccccc3)CC2)cc1 (stereo unspecified)	?	/	16µM	/	/
COC(=O)N1CCCC(c2cc(C(=O)Nc3ccccc3Cl)no2)C1 (stereo unspecified)	.	.	.	.	.
Cn1c(=O)c2ccccc2n2c(CCl)nnc12	12µM	.	15µM	?	?
Cc1ccc(CNS(=O)(=O)c2c(C(=O)N3CCCCC3)c(C)n(C)c2C)o1	.	.	.	.	.
C/C(=N\NC(N)=S)C1(C)CCCCC1	?	.	13µM	.	.
CCN(CC(=O)Nc1ccc(OC)cc1)C(=O)CSCC(=O)Nc1ccc(C)cc1	.	.	.	.	.
COc1cc(/C=C(\C#N)c2ccccn2)ccc1OCC(=O)Nc1cccc(C(F)(F)F)c1	.	.	.	.	.
CCn1cnc2cc(NS(=O)(=O)c3ccc(C)cc3)ccc21	?	.	?	.	.
COC(=O)c1ccc(C)c(NC(=O)c2c(-c3ccccc3)noc2C)c1	.	.	.	.	.
CCc1ccc(S(=O)(=O)c2nnn(-c3ccc(F)cc3)c2N)cc1	23µM	/	16µM	/	/
COc1cc(OC)c(NS(=O)(=O)c2ccc3c(c2)NC(=O)CO3)cc1Cl	18µM	.	?	.	.
O=C1NC(Cc2ccc(O)cc2)c2nc3cc(Cl)ccc3c(=O)n2-c2cc(Cl)ccc21 (stereo unspecified)	?	-71	?	?	.
CC1CN(S(=O)(=O)c2cccc(C(=O)NCCc3ccc(S(N)(=O)=O)cc3)c2)CC(C)O1 (stereo unspecified)	.	.	.	.	.
COc1ccc(C(=O)NCc2ccco2)cc1S(=O)(=O)NC1CC1	.	.	.	.	.
O=C(CCS(=O)(=O)c1nc(-c2cccs2)cc(C(F)(F)F)n1)Nc1ccc(Br)cc1	5.2µM	/	3.7µM	/	/
Oc1cccc(NC(=S)N=Nc2c(O)[nH]c3ccccc23)c1	?	.	13µM	?	?
O=C(Nc1ccccc1)c1nn(-c2ccccc2)c(=O)cc1C(F)(F)F	?	.	.	.	.
Brc1ccccc1-c1nnc2sc(Cc3ccccc3)nn12	.	-56	.	.	.
O=C(N/N=C/c1c(O)ccc2ccccc12)c1cccc(C(F)(F)F)c1	0.65µM	.	1µM	2.3µM	?
CC1CCN(Cc2c(O)ccc3c(=O)c(-c4nc5ccccc5s4)c(N)oc23)CC1	?	.	?	.	.
COc1cccc(-c2c(C(=O)N/N=C/c3sccc3C)nnn2-c2nonc2N)c1	.	-54	.	.	.
